Rows were chosen to be rich in hits. Some 2.3% of all compounds tested hit in one or more screens of this group.
ALOX12 inh = Primary qHTS assay for inhibitors of human arachidonate 12S-lipoxygenase (ALOX12): Round 2 | purified 12hLO, xylenol orange hydroperoxide absorbance | AID 1671190, 2021 | Polyunsaturated fatty acid lipoxygenase ALOX12 (Homo sapiens), P18054 | Potency, µM (highest dose often 108 µM), for the others: at the highest dose activity change, negative = inhibition, actives largely listed as inhibitors | 1.1% of 580,000 active; note: % is set by controls: 0 for no effect and ±100 for the full control effect
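Purified human 12hLO (150 nM final) in 25 mM Hepes, 0.01% Triton X-100, pH 7.0 was preincubated 15 min at room temperature with compound. Then 40 uM arachidonic acid was added, 30 min. Hydroperoxide was read by Fe-XO absorbance ratio 573/405 nm.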
Glioma ERSR ind = qHTS for Inducers of the Endoplasmic Reticulum Stress Response (ERSR) in Human Glioma: qHTS; U87-MG GRP78 promoter luciferase reporter, 16 h; Potency, µM, inactives show at the highest dose activation, hits mostly activators; 0.02% of 420,000 active; note: series mostly up to about 76 µM; % of control where 0% means no effect; nearly all actives have a fitted effect of over 35% in size
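Stably transfected U87-MG glioma cells carrying a GRP78-based luciferase sensor; 16 h compound incubation. Luminescence end-point read 10 min after Bright-Glo addition at room temperature.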
GLP1R inv ag = qHTS of GLP-1 Receptor Inverse Agonists (Inhibition Mode); HEK293 GLP-1R CRE-luciferase, luminescence, 24 h; GLP-1R form is constitutively active; Potency, µM (titrated, usually from 38.3 µM), inactives show at the highest dose activity change, negative = inhibition, actives largely listed as inhibitors; 1.6% of 410,000 active; AID 624417, 2012; note: % is set by controls: 0 for no effect and ±100 for the full control effect; nearly all actives have a fitted effect of over 55% in size
Target sequence (P43220 whole entry, looked up): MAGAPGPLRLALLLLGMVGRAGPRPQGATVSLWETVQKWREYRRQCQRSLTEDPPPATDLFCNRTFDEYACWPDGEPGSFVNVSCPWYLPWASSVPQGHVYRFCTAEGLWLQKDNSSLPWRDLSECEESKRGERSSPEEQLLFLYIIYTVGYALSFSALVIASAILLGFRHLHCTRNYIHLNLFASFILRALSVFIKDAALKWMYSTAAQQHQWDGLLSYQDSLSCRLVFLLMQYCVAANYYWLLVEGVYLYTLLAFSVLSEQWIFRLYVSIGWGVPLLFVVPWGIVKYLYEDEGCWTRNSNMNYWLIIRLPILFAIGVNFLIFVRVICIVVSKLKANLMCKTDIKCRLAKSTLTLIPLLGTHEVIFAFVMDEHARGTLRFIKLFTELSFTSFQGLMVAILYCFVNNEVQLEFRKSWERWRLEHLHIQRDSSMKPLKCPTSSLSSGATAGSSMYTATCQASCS
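Luminescence readout: a drop in cAMP-driven luciferase signal flags inverse agonism at a constitutively active GLP-1R stably expressed in HEK293. Compound exposure lasted 24 hr at 37 deg C, 5% CO2.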
PTHR1 ag = qHTS for PTHR1 Agonists: Primary Screen; Parathyroid hormone/parathyroid hormone-related peptide receptor (Homo sapiens), Q03431; HEK293 GP2 PTHR1 cells, GloSensor cAMP luminescence, 1 h; Potency, µM (top dose mostly 115 µM), inactives show at the highest dose activation, hits mostly activators; 0.075% of 410,000 active; note: nearly all actives have a fitted effect of over 55% in size
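HEK-293-derived GP2 cells expressing PTHR1 and a GloSensor cAMP reporter, 3,000/well, plated overnight, given luciferin plus IBMX (each 0.5 mM as added) for 1 h at 37 °C, then compound for 1 h at 37 °C. Luminescence was read after 15 min at room temperature.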
GLP-1R agonist = qHTS of GLP-1 Receptor Agonists; 0.007% of 380,000 active; Glucagon-like peptide 1 receptor (Homo sapiens), P43220; Potency, µM (doses to about 45.6 µM), without a hit: at the highest dose activation, hits mostly activators; HEK293 GLP-1R CRE-luciferase, luminescence, 4-6 h; cells express a hypersensitive GLP-1R form; note: % of control where 0% means no effect
GLS inh = qHTS for Inhibitors of Glutaminase (GLS). Glutaminase kidney isoform, mitochondrial (Homo sapiens), O94925. GLS enzymatic activity, qHTS titration. Potency, µM (top dose mostly 45.5 µM), without a hit: top-dose activity change, negative = inhibition, most hits filed as inhibitors. 0.21% of 410,000 active; note: % is set by controls: 0 for no effect and ±100 for the full control effect
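hKGA; 45 mM KH2PO4 pH 8.2 + 0.02% Tween-20; cpd via pin tool; 1 mM Gln soln; GluOx/HRP/Amplex Red; RT 30 min; fluor. t0 & final.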
Numbers without * were called inactive; i = inactive; ? = inconclusive; nt = not tested or not shown; ! = a repeat was not active; [ ] = remark or other dose. Calls come from the whole dose curve; as a rule, active = well fitted curve in the direction sought with a large enough effect; inconclusive = small, poorly fitted or top-dose-only effect, or another doubt; inactive = no such curve, though single readings can be large; an effect the other way counts as inactive or inconclusive. Potency is the fitted concentration of half-maximal effect.

SMILES	ALOX12 inh	Glioma ERSR ind	GLP1R inv ag	PTHR1 ag	GLP-1R agonist	GLS inh
COc1ccccc1NC(=O)Nc1ccc(-n2ccc(C(F)(F)F)n2)cc1	?	5.6%	2µM*	-55.2%	0.9%	-1.2%
C=CCN=c1scc(-c2ccc(F)cc2)n1/N=C/c1ccccn1	-11.4%	3.9%	?	-25.7%	?	-13.6%
CC(C)CC1Nc2ncnc(N3CCOCC3)c2N(Cc2ccc(Cl)cc2)C1=O (configuration not stated)	7.94µM*!	-1.4%	-16.6%	-0.7%	8.0%	1.1%
CCN(CC)CCNC(CC(=O)Nc1ccc(Cl)cc1Cl)C(=O)O (configuration not stated)	13.5%	-4.1%	-2.9%	-7.5%	-16.7%	5.7%
COc1ccc(NC(=O)COC(=O)c2c3c(nc4ccccc24)CCCC3)cc1	-11.2%	-9.0%	?	-29.6%[57.5 µM]	-17.7%	-0.9%
COc1cc2c(CCNC(C)=O)c[nH]c2cc1O	39.8µM*!	-4.4%	-3.4%	i	-5.3%	52.4%
O=C(NC1CC1)c1ccccc1OCC1CCCN(Cc2cccc3[nH]ccc23)C1 (configuration not stated)	-13.2%	nt	nt	nt	nt	nt
Cc1cc(C(=O)NNS(=O)(=O)c2cc(C(=O)O)ccc2Cl)c(C)n1-c1ccccc1	-27.7%	-8.4%	6.7%	-3.5%	-19.0%	20µM*
c1ccc2c(c1)CCN(c1nc3cc4c(cc3s1)OCCO4)C2	?	-12.9%	7.08µM*	-42.5%	-13.8%	19.3%
CN(C)CC(=O)N1Cc2ccccc2CC2(CCCN(CCc3ccccc3)C2)C1 (configuration not stated)	7.3%[6.33 µM]	nt	nt	nt	nt	nt
O=C(COc1cccc(NC(=O)c2cccc([N+](=O)[O-])c2)c1)c1ccc(Br)cc1	0.0%	-2.3%	3.16µM*	-11.9%[57.5 µM]	-16.0%	7.2%
CCC(C(=O)OCC(=O)Nc1cc(C)ccc1OC)c1ccccc1 (configuration not stated)	-1.1%	-2.4%	10µM*	i	21.6%	4.8%
O=C(Cc1ccc(Cl)c(Cl)c1)Nc1ccccc1N1CCCC1	415.3%	3.2%	10µM*	-20.5%	4.9%	-7.0%
O=C(CSc1nc(Cl)nc2nc[nH]c12)NCCc1ccc(O)cc1	-3.0%	nt	nt	nt	nt	nt
C#CCNC(=O)c1cc(-c2cccc(C(F)(F)F)c2)c2nncn2n1	1.1%[6.33 µM]	nt	nt	nt	nt	nt
O=C(Cc1csc2ccccc12)NCC1CC1	?	2.0%	20.0%	-17.3%	-3.4%	-26.4%
COc1ccc(-c2c(C)oc3c(C)c(OCCN4CCC(C(N)=O)CC4)ccc3c2=O)cc1	-39.4%	nt	nt	nt	nt	nt
O=[N+]([O-])c1ccc(NC(=S)Nc2ccc3c(c2)CCC3)cc1	39.8µM*	nt	nt	nt	nt	nt
CCOC(=O)c1ccc(NC(=S)N(CCN2CCCCCC2)Cc2ccco2)cc1	?	0.4%	6.31µM*	i	8.4%	7.4%
CCCC(=O)c1cc(O)c(O)cc1O	1.65µM*	-2.8%	nt	nt	-0.1%[96 µM]	-46.1%[99.4 µM]
Cc1ccc(-c2cc(C(=O)O)c3ccccc3n2)o1	11.2µM*	nt	nt	nt	nt	nt
COc1ccc(CNC(=O)Cc2cccc(C(F)(F)F)c2)cc1OC	-26.6%	nt	nt	nt	nt	nt
Fc1ccc(Nc2ccnc(-c3ccc4c(c3)OCO4)n2)cc1	17.8µM*	4.7%	nt	nt	nt	nt
CC(C)c1ccc(NC(=O)C(C)N2CCN(C(=O)c3ccco3)CC2)cc1 (configuration not stated)	-6.7%	nt	nt	nt	nt	nt

Compound activity deposited in PubChem BioAssay by National Center for Advancing Translational Sciences (NCATS).
